Test [1] can be described thus: HepG2 liver cancer cell viability effects, profiling panel, resazurin fluorescence, 24 h, PK04 Diversity Set (AID 1172). To be noted: higher = more signal.
A short description of test [2]: basal S. cerevisiae growth modulation, no modifier, primary screen, OD600, strain BY4716, 24 h, basal condition (AID 1173). The settings on record: OD600, 24 h, higher = more signal, called active from +8 up or from −8 down.
Test [3] can be described thus: MM1S myeloma cell viability, profiling panel, resazurin fluorescence, basal, 24 h, PK04 Diversity Set (AID 1174).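 Also: MM1S multiple myeloma cell line.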 To be noted: higher = more signal, called active from +8 up or from −8 down.
Test [4] addresses Dihydroorotate dehydrogenase (quinone), mitochondrial (Plasmodium falciparum (isolate 3D7)) (UniProt Q08210). Briefly: PfDHODH enzyme inhibitors, primary screen, biochemical, C-terminal His tag, absorbance 600 nm (AID 1175).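 Also: recombinant parasite enzyme with a five histidine tag at its C terminus.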 To be noted: DCIP absorbance 600 nm, higher = more signal, called active from +8 up or from −8 down.
Test [5] in a line: P. aeruginosa biofilm formation inhibitors, primary screen, strain PAO1, LB-PBS medium, absorbance 600 nm (AID 1176). The settings on record: P. aeruginosa PAO1 growth/biofilm, A600, 12 h; higher = more signal.
The nature of test [6]: S. cerevisiae RM11-1a growth modifiers, primary screen, strain RM11-1a, OD600, basal, 24 h (AID 1177).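 Also: cultures grown under basal conditions with no added stressor.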 The settings on record: OD600, 24 h, higher = more signal, called active from +8 up or from −8 down.
Test [7] is described as follows: E. coli acrAB mutant growth effects, primary screen, E. coli filamentation inducers, strain DRC39, OD650, 24 h (AID 1178).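 Also: growth measured as culture turbidity by optical density at 650 nm.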 The settings on record: higher = more signal, called active from +8 up or from −8 down.
Test [8] can be described thus: E. coli acrAB mutant growth effects, primary screen, E. coli filamentation inducers, strain DRC39, OD650, 48 h (AID 1179).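 Also: screen aims at cell division blockers that make cells filament.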 The settings on record: E. coli DRC39 delta-acrAB growth, higher = more signal, called active from +8 up or from −8 down.
Test [9] is described as follows: RPMI8226 myeloma cell viability, profiling panel, resazurin fluorescence, basal, 24 h, PK04 Diversity Set (AID 1180).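 Also: RPMI8826 multiple myeloma cell line at 5000 cells per well.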 To be noted: higher = more signal.
Test [10] deals with E3 ubiquitin-protein ligase XIAP (Homo sapiens) (UniProt P98170). Put plainly: XIAP binders, primary screen, biophysical, small-molecule microarray, fluorescence 635 nm (AID 1181).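 Also: score merges 667 nm emission and signal to noise over triplicate slides.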 The settings on record: small-molecule microarray binding, higher = more signal.
E3 ubiquitin-protein ligase XIAP (Homo sapiens), sequence (P98170 whole entry, looked up): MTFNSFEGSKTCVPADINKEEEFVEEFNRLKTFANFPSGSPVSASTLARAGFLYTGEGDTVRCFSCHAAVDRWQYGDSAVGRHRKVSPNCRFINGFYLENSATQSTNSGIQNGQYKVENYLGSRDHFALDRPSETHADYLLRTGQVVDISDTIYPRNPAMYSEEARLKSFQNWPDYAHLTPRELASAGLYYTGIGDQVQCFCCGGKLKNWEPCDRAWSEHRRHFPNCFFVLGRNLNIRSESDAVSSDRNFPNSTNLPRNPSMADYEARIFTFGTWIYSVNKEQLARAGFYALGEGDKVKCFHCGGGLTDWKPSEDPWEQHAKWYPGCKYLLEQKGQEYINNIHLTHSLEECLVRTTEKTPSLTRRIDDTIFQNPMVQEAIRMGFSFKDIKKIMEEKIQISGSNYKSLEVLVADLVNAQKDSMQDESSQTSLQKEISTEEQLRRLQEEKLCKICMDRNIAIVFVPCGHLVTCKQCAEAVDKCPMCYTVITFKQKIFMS
Test [11] relates to XIP peptide (Xip251-270) binding. Put plainly: small-molecule binders of XIP peptide, primary screen, biochemical, small-molecule microarray, fluorescence 635/667 nm, 0.1 µg/mL protein (AID 1182). The settings on record: fluorescent protein binding, 635 nm, higher = more signal, called active from +8 up or from −8 down.
The test system of the next test is XIP peptide (Xip251-270). Briefly: small-molecule binders of XIP peptide, primary screen, biochemical, small-molecule microarray, fluorescence 635/667 nm, 0.5 µg/mL protein (AID 1183). The settings on record: small-molecule microarray binding, fluorescence 635 nm; higher = more signal.
Test [12] is described as follows: Plasmodium falciparum growth inhibition, primary screen, strain 3D7, DAPI fluorescence, 100 nL (AID 1184).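 Also: parasites grown inside human red blood cells in medium with human serum.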 To be noted: P. falciparum 3D7 growth, 3 d, higher = more signal.
Test [13] deals with Homeobox protein Hox-A13 (Mus musculus) (UniProt Q62424). Put plainly: inhibitors of HoxA13-DNA binding, primary screen, biochemical, fluorescence polarization, labeled oligonucleotide (AID 1185). The settings on record: 15 min, higher = more signal, called active from +8 up or from −8 down. For orientation: Polarisation of emitted light reports the rotation of a fluorescent probe.
Homeobox protein Hox-A13 (Mus musculus), sequence (Q62424 whole entry, looked up): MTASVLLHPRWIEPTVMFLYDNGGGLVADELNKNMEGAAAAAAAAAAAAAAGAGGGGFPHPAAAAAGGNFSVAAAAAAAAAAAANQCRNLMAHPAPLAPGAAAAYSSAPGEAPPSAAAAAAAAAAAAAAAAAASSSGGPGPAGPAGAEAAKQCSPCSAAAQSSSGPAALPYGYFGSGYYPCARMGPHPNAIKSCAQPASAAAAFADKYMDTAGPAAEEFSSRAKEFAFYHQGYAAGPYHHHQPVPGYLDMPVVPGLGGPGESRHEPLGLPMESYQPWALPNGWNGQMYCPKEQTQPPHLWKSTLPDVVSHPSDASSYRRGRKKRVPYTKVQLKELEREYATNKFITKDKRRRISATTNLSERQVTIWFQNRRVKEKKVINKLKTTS

A short description of test [14]: inhibitors of hydroxyurea-induced Chk1 phosphorylation, primary screen, imaging, HeLa, phospho-Chk1 antibody, percent positive cells (AID 1186). The settings on record: hydroxyurea-induced phospho-Chk1 immunofluorescence imaging, higher = more signal.
The nature of test [15]: inhibitors of hydroxyurea-induced Chk1 phosphorylation, primary screen, imaging, HeLa, phospho-Chk1 nuclear intensity (AID 1187). The settings on record: hydroxyurea-induced phospho-Chk1 immunofluorescence imaging, higher = more signal.

Calls of active or inactive are those of the source. Unless noted, no rule for the calls is given here.

Dihydroorotate dehydrogenase (quinone), mitochondrial (Plasmodium falciparum (isolate 3D7)), sequence (Q08210 whole entry, looked up): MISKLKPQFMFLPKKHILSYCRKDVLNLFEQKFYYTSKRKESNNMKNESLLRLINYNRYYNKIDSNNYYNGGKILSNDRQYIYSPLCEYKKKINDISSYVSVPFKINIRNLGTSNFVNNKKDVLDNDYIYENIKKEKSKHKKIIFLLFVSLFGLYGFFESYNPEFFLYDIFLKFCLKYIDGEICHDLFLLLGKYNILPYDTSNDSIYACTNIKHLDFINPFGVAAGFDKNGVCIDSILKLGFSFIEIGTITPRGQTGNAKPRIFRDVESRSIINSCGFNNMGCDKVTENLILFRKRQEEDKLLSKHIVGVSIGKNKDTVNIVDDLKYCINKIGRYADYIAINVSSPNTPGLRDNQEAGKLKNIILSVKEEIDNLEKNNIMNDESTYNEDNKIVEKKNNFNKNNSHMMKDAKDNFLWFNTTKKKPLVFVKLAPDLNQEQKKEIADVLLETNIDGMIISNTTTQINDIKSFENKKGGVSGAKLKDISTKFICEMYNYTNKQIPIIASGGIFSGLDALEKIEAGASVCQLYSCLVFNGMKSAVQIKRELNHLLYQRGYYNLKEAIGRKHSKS

For `O=C(CS)NCCCCCCNC(=O)[C@@H]1C[C@@H]2C(=O)N[C@@H](Cc3ccccc3)C(=O)N2[C@@H]1c1ccc(O)cc1`, the z-score in [1] is -0.306; in test [2], 0.636 (inactive); in [3], 0.0515 (inactive); in [5], -0.239 (inactive); in test [6], 0.809 (inactive); in [7], -0.288 (inactive). Also, the z-score was -0.889 (inactive) in test [8]; -0.518 in [9]; -1.02 in [12]; -2.14 (inactive) in test [13]; -0.0496 (inactive) in test [14]; 0.23 (inactive) in test [15]. Further, the composite z-score in test [4] was 0.224 (inactive); in test [10], 0.0518; in test [11], 0.794 (inactive); in the test on XIP peptide (Xip251-270), 0.811.

In the case of `C=CCC(OC(C)=O)[C@@H]1[C@@H](N(Cc2ccc(-c3cccc(C(F)(F)F)c3)o2)C(=O)Cc2ccc(F)cc2)c2cc(OCCCO)ccc2N1C(=O)c1ccc(-c2ccccc2)cc1` (some centres undefined), the z-score in test [1] was -0.138; in test [2], -0.0284 (inactive); in test [3], 0.314 (inactive); in test [5] it was 1.11 (inactive); in test [6], -0.12 (inactive); in test [7], -0.124 (inactive). Further, the z-score is -0.143 (inactive) in test [8]; 0.171 in test [9]; -0.294 in test [12]; -1.2 (inactive) in test [13]; 0.634 (inactive) in test [14]; -0.385 (inactive) in test [15]. Besides, the composite z-score in test [4] is -0.262 (inactive); in [10], -0.184; in [11] it was -0.403 (inactive); in the test with XIP peptide (Xip251-270), -0.829.

Take `CCC1=C2CN(Cc3ccccc3Br)[C@@H]([C@@H](O)Cc3ccccc3)C2C=CCC1` (some centres undefined): the z-score was 0.596 in test [1]; -5.76 (inactive) in test [2]; -1.3 (inactive) in test [3]; -0.693 (inactive) in test [5]; -0.177 (inactive) in test [6]; 1 (inactive) in test [7]. The z-score in [8] was 0.441 (inactive); in test [9] it was -1.25; in [12], -1.92; in test [13], -7.8 (inactive); in [14], -0.0994 (inactive); in test [15] it was -0.311 (inactive). The composite z-score is -2.74 (inactive) in test [4], 0.0451 in [10], -0.314 (inactive) in test [11] and 0.509 in the test with XIP peptide (Xip251-270).

Consider `COC(=O)[C@@]1(Cc2ccc(OC)cc2)[C@H]2c3cc(C(=O)N(C)C)n(CCc4ccc(OC)c(Br)c4)c3C[C@H]2CN1C(=O)c1ccccc1`, for which the z-score in [1] was -0.575; in test [2], 1.36 (inactive); in test [3], -2.09 (inactive); in test [5], 1.22 (inactive); in test [6] it was 0.961 (inactive); in [7] it was -0.307 (inactive). The z-score in test [8] was -0.025 (inactive); in [9], -3.63; in [12] it was -1.28; in [13], -0.511 (inactive); in test [14], 1.02 (inactive); in [15], 0.463 (inactive). Also, the composite z-score in [4] is 0.125 (inactive); in test [10], -0.0848; in [11] it was 0.717 (inactive); in the test with XIP peptide (Xip251-270), 0.351.

Turning to `COC(=O)[C@@]1(Cc2ccc(OC)cc2)[C@H]2c3cc(C(=O)N(C)C)n(Cc4ccc(C)c(F)c4F)c3C[C@H]2CN1C(=O)c1ccccc1`, the z-score in test [1] was 0.819; in test [2] it was 1.45 (inactive); in test [3] it was 0.468 (inactive); in test [5] it was 0.0944 (inactive); in test [6], 2.26 (inactive); in test [7], 0.423 (inactive). For the same compound, the z-score in test [8] is -0.373 (inactive); in test [9], 1.37; in test [12], -1.13; in test [13], -1.93 (inactive); in [14] it was 0.758 (inactive); in test [15] it was 0.0937 (inactive). The composite z-score in test [4] was 0.164 (inactive); in test [10], 0.385; in test [11], -0.0903 (inactive); in the test on XIP peptide (Xip251-270), 0.465.

In the case of `CCOC(=O)C[C@H]1[C@H](OC(=O)Cc2ccc3c(c2)OCO3)[C@@H](NC(=O)c2ccc3ccccc3c2)c2cc(OCCCO)ccc2N1C(=O)Cc1ccc(OC)cc1`, the z-score in [1] is 0.329; in test [2], -0.566 (inactive); in test [3] it was -0.162 (inactive); in test [5] it was 0.0642 (inactive); in test [6], -1.66 (inactive); in test [7] it was 0.37 (inactive). Moreover, the z-score in [8] was 1.11 (inactive); in test [9] it was 0.202; in test [12], -0.415; in test [13] it was -2.03 (inactive); in test [14], 0.407 (inactive); in [15], 0.668 (inactive). For the same compound, the composite z-score in test [4] is -1.09 (inactive); in [10], -0.0151; in test [11] it was 1.46 (inactive); in the test with XIP peptide (Xip251-270), 0.737.

On to `COc1ccc(-c2cc3c(c(-c4ccccc4)n2)[Si](C(C)C)(C(C)C)O[C@H]3c2ccccc2)cn1`, for which the z-score in test [1] was 0.158; in test [2], 0.509 (inactive); in test [3] it was 0.117 (inactive); in [5] it was 0.35 (inactive); in test [6], -0.824 (inactive); in test [7], 0.0539 (inactive). The z-score in test [8] is -0.508 (inactive); in test [9], 0.184; in test [12], -2.91; in [13] it was -2.23 (inactive); in [14], -0.317 (inactive); in test [15] it was -0.344 (inactive). The composite z-score was -0.349 (inactive) in [4], 0.113 in [10], 0.64 (inactive) in test [11] and 0.559 in the test on XIP peptide (Xip251-270).

Consider `Cc1ccc(S[C@]2(C(=O)NC3CC3)CC(=O)N(Cc3cc(C(F)(F)F)cc(C(F)(F)F)c3)[C@@H]2c2ccc(CO)cc2)cc1`, for which the z-score in test [1] was 1.1; in test [2], -1.03 (inactive); in test [3], 0.219 (inactive); in [5], 0.214 (inactive); in [6], -0.921 (inactive); in [7] it was 0.327 (inactive). Further, the z-score is 0.561 (inactive) in test [8]; 1.25 in test [9]; -0.442 in test [12]; -2.7 (inactive) in test [13]; -0.144 (inactive) in test [14]; -0.0725 (inactive) in test [15]. In addition, the composite z-score is -2.37 (inactive) in test [4], 0.209 in test [10], 0.503 (inactive) in test [11] and -0.0124 in the test with XIP peptide (Xip251-270).

On to `O=C1c2ccccc2[C@@]2(Cc3ccccc3N(CC(F)(F)F)C2=O)[C@H](c2ccc(CO)cc2)N1C1CCCCC1`, for which the z-score is -0.0665 in test [1]; 0.713 (inactive) in test [2]; 1.07 (inactive) in test [3]; 0.379 (inactive) in test [5]; -0.572 (inactive) in [6]; 0.172 (inactive) in [7]. Also, the z-score in test [8] was -0.411 (inactive); in test [9] it was 0.748; in test [12] it was -0.361; in test [13] it was 0.601 (inactive); in test [14], -0.202 (inactive); in [15] it was -0.26 (inactive). Further, the composite z-score in [4] was -24.3 (active); in [10], -0.2; in test [11], 0.586 (inactive); with XIP peptide (Xip251-270), 0.536.

For the origin of these results see PubChem BioAssay.
